Assay results taken from the supplement of paper PMC6555819.

How the values were obtained:
Experiment in all cases: PBM binding z-score (relative to random genomic background probes); higher = stronger binding; sequences stand for … in GC…GCGATTGACAGCGTAGAATGAAGG
[1] = tested on: FXR:RXRa (NR concentration 270 nM, RXRa partner concentration 90 nM)
Outline: (§1)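 Each nuclear receptor dimer, without ligand, was incubated for 1 h on custom Agilent 4×180K protein-binding microarrays. Binding was detected with antibodies against each partner (one per run), and scanned fluorescence was regression-normalized. The binding z-scores are referenced to random human genomic background probes.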

[2] = tested on: LXRa:RXRa (NR concentration 270 nM, RXRa partner concentration 90 nM)
Outline: as §1

[3] = tested on: LXRa homodimer (NR concentration 270 nM)
Outline: as §1

[4] = tested on: LXRb:RXRa (NR concentration 270 nM, RXRa partner concentration 90 nM)
Outline: as §1

[5] = tested on: LXRb homodimer (NR concentration 270 nM)
Outline: as §1

[6] = tested on: PPARa:RXRa (NR concentration 270 nM, RXRa partner concentration 90 nM)
Outline: as §1

[7] = tested on: PPARg:RXRa (NR concentration 180 nM, RXRa partner concentration 90 nM)
Outline: as §1

[8] = tested on: PPARg:RXRa 270nM:90nM, anti-RXR (NR concentration 270 nM, RXRa partner concentration 90 nM)
Outline: as §1

[9] = tested on: PPARg:RXRa 30nM:10nM, anti-RXR (NR concentration 30 nM, RXRa partner concentration 10 nM)
Outline: as §1

[10] = tested on: PPARg:RXRa 90nM:30nM, anti-RXR (NR concentration 90 nM, RXRa partner concentration 30 nM)
Outline: as §1

Sequence | PBM binding z-score [1] | PBM binding z-score [2] | PBM binding z-score [3] | PBM binding z-score [4] | PBM binding z-score [5] | PBM binding z-score [6] | PBM binding z-score [7] | PBM binding z-score [8] | PBM binding z-score [9] | PBM binding z-score [10]
CGTCCACGGTCAGCAGGTCAGTGAAAGCGACGTG | 0.822 | 0.439 | -0.291 | -0.097 | -0.966 | 1.08 | 0.155 | 0.415 | -0.695 | -0.328
CCTTTCGGGTCACGAGGTTATAGCACGACGAGCG | 6.94 | 4.87 | 0.634 | 4.2 | 0.882 | 6.42 | 7.34 | 6.75 | 2.96 | 5.52
ACAGACAGGTGAGTGAAGGAAACTCAGCTGGACG | -0.54 | -0.517 | -0.15 | -0.792 | -0.646 | -1.08 | 0.519 | -0.724 | -0.177 | -0.368
GGAACGAGGGGAAGTTGATAGCAGAGTTTGATGG | 0.0996 | -0.26 | -0.307 | -0.0221 | -0.185 | 0.0181 | 0.515 | 0.29 | -0.0775 | 0.258
ATATGTAGGTTAAGGGTCTTTCAGGTTGGTTCGC | 1.3 | 1.7 | 0.812 | 1.77 | 0.832 | 4.62 | 8.46 | 8.05 | 6.71 | 8.67
CCTGCTAGGTCATGATCAGCTAATCTACAGTATG | 3.25 | 2.63 | 0.02 | 1.94 | -0.0541 | 3.31 | 2.28 | 2.56 | 0.674 | 1.56
CCTACTGGGCCACGAAAGGTCATTGCTTCAGTGA | 3.92 | 5.22 | 5.24 | 4.45 | 0.134 | 4.62 | 4.49 | 4.91 | 2.15 | 4.17
GCTTACGGGTCAAACGTTATAGCATGAATAGAAT | 6.35 | 4.13 | -0.166 | 4.02 | 0.282 | 5.72 | 6.02 | 6.15 | 2.96 | 5.31
CCTAGTTGGTCAAGGTCACACTCGCTATAGGTAC | 3.95 | 3.53 | 2.41 | 3.43 | 0.997 | 3.86 | 2.85 | 3.32 | 1.24 | 2.41
TTACCAAGGTGAGCTGAGTTCGTTGATCCAACTC | 0.596 | 0.237 | -0.394 | -0.0256 | -1.28 | 0.596 | -0.321 | 0.146 | -0.237 | 0.19
TATACAGGGTCAAAGGCCGGAGTACGAATGTCGA | 6.93 | 6.1 | 2.37 | 4.53 | 2.31 | 6.26 | 7.67 | 6.73 | 4.47 | 6.51
CCGTCTGGGGCAGAAAGGTTACCATACCATCCGG | 0.119 | 0.206 | -0.115 | 0.58 | -1.19 | 1.64 | 0.9 | 1.95 | 0.171 | 0.988
TTACCAAGGTGAGCTGAGGTCGTTGACCCAACTC | 2.54 | 2.48 | -0.484 | 1.43 | -0.784 | 2.06 | 0.441 | 0.96 | -0.036 | 0.348
GCTACAGGGTCAGCTAGAGGCCAGAGTATGGAAA | 4.62 | 2.54 | -0.26 | 2.36 | -0.67 | 4.6 | 2.79 | 2.91 | 0.541 | 1.78
TCTCGGAGGACACGAAAGGTCAGCGCTCGACATC | 3.42 | 4.26 | 2.8 | 3.54 | -0.162 | 3.88 | 1.58 | 3.31 | 2.59 | 2.86
CCGACCGGGGCAAGGTTACCATAACGCACAGCCA | 0.591 | 1.02 | -0.0287 | 0.604 | -0.88 | 1.3 | 1.3 | 1.18 | -0.0517 | 0.495
CGTACTAGGTCAGAACAGGACAGTGAAGGATGAT | 1.43 | 1.05 | 0.203 | 0.274 | -0.0494 | 2.29 | 4.39 | 3.35 | 1.31 | 2.31
CCTACTGGGCCAAAAAGGTCATTGCTGCCGATAA | 3.75 | 4.36 | 3.33 | 4.21 | 0.236 | 4.7 | 3.04 | 4.09 | 1.5 | 3.64
CCTTACGGCTCACGAGGTTATAGCACGACGAGCG | 0.307 | 0.723 | 0.155 | 0.376 | -0.33 | 0.625 | 0.887 | 0.128 | -0.0191 | 0.0892
GCATGTAGGTAATACAAGGTGAAAGTCCGATTGT | 0.127 | 1.13 | 0.162 | 0.172 | -0.45 | 1.62 | 1.34 | 1.52 | 0.458 | 0.981
AGAATGAGGTTATACGTATATCAGGGAAGAAAGT | 2.23 | 2.1 | 0.245 | 2.04 | 0.468 | 3.47 | 2.58 | 2.29 | 1.04 | 1.85
CCGACTGGGGCATTAGGTTACCATAAGCCAGCCC | -0.253 | 0.617 | -0.377 | 0.144 | -1.38 | 1.12 | 2.09 | 2.4 | 0.389 | 1.44
CAAACTAGGTCAAGGTCAAAGACGGTTTGTGCCA | 6.55 | 5.25 | 3.28 | 4.37 | 1.4 | 6.32 | 9.9 | 8.3 | 6.78 | 8.62
